# Inconclusive results are not listed. Values without a mark were called inactive. The source made the active and inactive calls. Calls come from the whole dose curve.
# Experiment: qHTS assay to identify small molecule agonists of H2AX - cell viability counter screen (AID 1224847); note: nearly all actives have a fitted effect of over 30% in size; for activity change, negative = cytotoxicity: top concentration of the series differs between compounds
# Conditions: CHO-K1 viability, CellTiter-Glo luminescence, 3 h; series mostly up to 154 µM; activity change, negative = cytotoxicity: at the top concentration
# From the text: National Center for Advancing Translational Sciences [NCATS]
# NIH Chemical Genomics Center [NCGC]
# U.S. Environmental Protection Agency [EPA]
# National Institutes of Environmental Health Sciences [NIEHS]
# National Toxicology Program [NTP]
# U.S. Food and Drug Administration [FDA]
# HTRF phospho-H2AX (Ser139) assay (Cisbio Bioassays, US) enables the quantitative detection of the histone variant H2AX when phosphorylated on serine 139. When double-stranded DNA breaks, either by ionizing radiation or endogenous physiological processes, H2AX becomes phosphorylated at Ser139. This phospho-Ser139 serves as a sensitive biomarker for the detection of such breaks, localizing the site of DNA repair. So, HTRF phospho-H2AX Ser139 is a pertinent assay to study genome stability, the cell cycle, DNA repair, and it serves as a biomarker for cancer, and to understand aging. Wild type CHO-K1 cells were used to identify the inducers of Phospho-H2AX Ser 139 from the Tox21 compound collections. Also cytotoxicity of the Tox21 10K compound library against the CHO-K1 cell line was tested by measuring the cell viability using CellTiter-Glo assay (Promega, Madison, WI).
# Tox21 Assay Protocol Summary:
# The CHO-K1 cells suspended in culture medium containing 10% FBS were dispensed at 1000 cells/ 3 ul/well in 1536-well white wall/solid bottom plates (Greiner Bio-One North America, NC) using a Multidrop Combi (Thermo Fisher Scientific Inc., Waltham, MA). After the assay plates were incubated at 37C overnight, 23 nl of compounds at 15 concentrations (from 5-48 columns) or positive control (from 1 to 4 columns) were transferred to the assay plates using a Pintool station (Wako, San Diego, CA) into each well resulting in a final DMSO concentration of 0.76%. After 3hr incubation at 37C, 3 uL/well CellTiter-Glo luminescent cell viability reagent (Promega Corporation, Madison, WI) was added using a Flying Reagent Dispenser (FRD) (Aurora Discovery, CA). After incubation at room temperature for 30 min, the luminescence intensity was read using a ViewLux plate reader (PerkinElmer, Waltham, MA).
# % is set by controls: 0 for no effect and ±100 for the full control effect; potency is the fitted concentration of half-maximal effect.
SMILES,"activity change, negative = cytotoxicity",Potency
Cc1c(Cl)c(=O)oc2cc(O)ccc12,-4.47%,–
C[C@H]1O[C@@H](O[C@H]2CC[C@@]3(C)[C@H](CC[C@@H]4[C@@H]3C[C@@H](O)[C@]3(C)[C@@H](C5=CC(=O)OC5)CC[C@]43O)C2)C[C@H](O)[C@@H]1O[C@H]1C[C@H](O)[C@H](O[C@H]2C[C@H](O)[C@H](O[C@@H]3O[C@H](CO)[C@@H](O)[C@H](O)[C@H]3O)[C@@H](C)O2)[C@@H](C)O1,-2.67% [at 70.9 µM],–
SC1CCCCC1,3.86%,–
CCC(O)CO (stereo not given),0.0821%,–
O=c1cc[nH]cc1,1.9%,–
C=CC(=O)O[C@H]1C[C@@H]2CC[C@@]1(C)C2(C)C,2.2%,–
N#CCCOCCC#N,1.33%,–
Cc1cc(C)c(O)c(C(C)(C)C)c1,–,113 µM (active)
C=C(C)CCO,0.527%,–
CCCCCCCCSCc1cc(C)c(O)c(CSCCCCCCCC)c1,3.19%,–
CC(C)C(=O)C(C)C,3.54%,–
Nc1c(Br)cc([N+](=O)[O-])cc1Br,-5.73%,–
CCC(=O)OC/C=C(\C)CCC=C(C)C,2.36%,–
CC/C(=C(/c1ccc(O)cc1)c1ccc(OCCN(C)C)cc1)c1ccccc1,–,41.9 µM (active)
O=C1CCC/C=C\CCCCCCCCCC1,-8.43%,–
CC1=C(/C=C/C(C)=C/C=C/C(C)=C\C(=O)O)C(C)(C)CCC1,1.36%,–
N#Cc1ccc(C/C(=N/NC(=O)Nc2ccc(OC(F)(F)F)cc2)c2cccc(C(F)(F)F)c2)cc1,1.49%,–
Nc1ccc2c(S(=O)(=O)O)cccc2c1S(=O)(=O)O,3.58% [at 70.9 µM],–
C=C(C)C1CCC(C)CC1O (stereo not given),-0.415%,–
[Cl][Sc]([Cl])[Cl],3.56%,–

SMILES,"activity change, negative = cytotoxicity",Potency
CCOc1ccc([N+](=O)[O-])cc1,-10.7%,–
CCCCC/C=C\C=C\C(=O)OCC,4.73%,–
O=C1C=CC(=O)N1c1cccc(N2C(=O)C=CC2=O)c1,–,45 µM (active)
CCCCCCCCc1ccc(Nc2ccc(CCCCCCCC)cc2)cc1,1.2% [at 70.9 µM],–
O=C1OC2(c3ccccc31)c1ccc(O)c(Br)c1Oc1c2ccc(O)c1Br,-0.213%,–
Cc1c[nH]c(=O)[nH]c1=O,2.39%,–
O=C1OC(=O)c2cc(-c3ccc4c(c3)C(=O)OC4=O)ccc21,1.7%,–
CCCCCc1ccc(O)cc1,–,89.8 µM (active)
CC(C)c1ccc2sc3ccccc3c(=O)c2c1,–,50.5 µM (active)
Clc1cccc(Cl)n1,0.957%,–
CC(=O)CC(N)=O,-0.729%,–
C=CC(C)(C)O,2.13%,–
NCc1cccc(C2CCN(C(=O)c3ccc(C#Cc4ccccc4F)o3)CC2)c1,–,56.6 µM (active)
C1=CCCC1,-1.36%,–
CSc1ccc(O)cc1C,2.54%,–
CCCCCCCCCCCCS(=O)(=O)Cl,2.47% [at 31.6 µM],–
C=COCCCC,0.96%,–
CC(CC(C)(C)C)CC(C)(C)CC(C)(C)C (stereo not given),1.63% [at 70.9 µM],–
COc1cc(C(C)C)ccc1C,1.56% [at 31.6 µM],–
CN(C)CCOc1ccc(/C(=C(/CCCl)c2ccccc2)c2ccccc2)cc1,–,94.3 µM (active)
